Screen size: about 5,500 compounds; about 2,000 (36%) were called active. Another 18% or so got no clear call; they are omitted. No stated cut-off is given here; in the data, active means normalized growth mostly below about 0.91 (no sharp cut-off); inconclusive means no clear call, values can overlap the other calls; inactive means mostly above about 0.92. Some of the results follow.
Assay: chemical genetic growth profiling, strain panel (AID 1159580);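 further: tested at 20 µM; growth read once vehicle control cultures reached saturation at 30 °C; 1 = growth at the plate median or of vehicle wells; lower values mean less growth of the strain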
Conditions: S. cerevisiae deletion strains, growth OD

Measured: normalized growth

O=C1c2ccccc2C(=O)c2sccc21
active: locus YAR019C, strain CDC15, hits give low values 0.556 | locus YBL105C, strain PKC1, hits give low values 0.778 | locus YBR135W, strain CKS1, hits give low values 0.716 | locus YBR136W, strain MEC1, hits give low values 0.718 | locus YBR160W, strain CDC28, hits give low values 0.75 | locus YDL017W, strain CDC7, hits give low values 0.72 | locus YDL028C, strain MPS1, hits give low values 0.749 | locus YDL101C, strain DUN1, hits give low values 0.466 | locus YDL108W, strain KIN28, hits give low values 0.752 | locus YDL132W, strain cdc53, hits give low values 0.674 | locus YDL214C, strain PRR2, hits give low values 0.233 | locus YDR052C, strain DBF4, hits give low values 0.646 | locus YDR054C, strain cdc34, hits give low values 0.556 | locus YDR226W, strain ADK1, hits give low values 0.751 | locus YDR477W, strain SNF1, hits give low values 0.209 | locus YER123W, strain YCK3, hits give low values 0.183 | locus YER133W, strain GLC7, hits give low values 0.225 | locus YFL009W, strain cdc4, hits give low values 0.59 | locus YFL029C, strain CAK1, hits give low values 0.4 | locus YFR003C, strain YPI1, hits give low values 0.694 | locus YFR019W, strain FAB1, hits give low values 0.171 | locus YFR028C, strain CDC14, hits give low values 0.649 | locus YGR040W, strain KSS1, hits give low values 0.182 | locus YGR052W, strain FMP48, hits give low values 0.156 | locus YGR092W, strain DBF2, hits give low values 0.152 | locus YHR030C, strain SLT2, hits give low values 0.157 | locus YHR079C, strain IRE1, hits give low values 0.211 | locus YHR082C, strain KSP1, hits give low values 0.204 | locus YHR205W, strain SCH9, hits give low values 0.124 | locus YIL147C, strain SLN1, hits give low values 0.669 | locus YJL095W, strain BCK1, hits give low values 0.154 | locus YJL128C, strain PBS2, hits give low values 0.595 | locus YJL157C, strain FAR1, hits give low values 0.227 | locus YJR016C, strain ILV3, hits give low values 0.483 | locus YJR066W, strain TOR1 (second series), hits give low values 0.147 | locus YJR066W, strain TOR1, hits give low values 0.15 | locus YKL048C, strain ELM1, hits give low values 0.33 | locus YKL067W, strain YNK1, hits give low values 0.272 | locus YKL101W, strain HSL1, hits give low values 0.209 | locus YKL193C, strain SDS22, hits give low values 0.498 | locus YKL203C, strain TOR2, hits give low values 0.158 | locus YLR113W, strain HOG1, hits give low values 0.303 | locus YLR133W, strain CKI1, hits give low values 0.196 | locus YLR403W, strain SFP1, hits give low values 0.154 | locus YML070W, strain DAK1, hits give low values 0.214 | locus YMR001C, strain CDC5, hits give low values 0.614 | locus YMR205C, strain PFK2 (second series), hits give low values 0.236 | locus YMR277W, strain FCP1, hits give low values 0.46 | locus YNL006W, strain LST8, hits give low values 0.593 | locus YNL020C, strain ARK1, hits give low values 0.183 | locus YNL161W, strain CBK1, hits give low values 0.636 | locus YNL183C, strain NPR1, hits give low values 0.161 | locus YNL207W, strain RIO2, hits give low values 0.473 | locus YNL222W, strain SSU72, hits give low values 0.634 | locus YNL307C, strain MCK1 (second series), hits give low values 0.16 | locus YOL078W, strain AVO1, hits give low values 0.511 | locus YOL136C, strain PFK27, hits give low values 0.192 | locus YOR061W, strain CKA2, hits give low values 0.244 | locus YOR119C, strain RIO1, hits give low values 0.221 | locus YOR231W, strain MKK1, hits give low values 0.206 | locus YOR329C, strain SCD5, hits give low values 0.579 | locus YPL031C, strain PHO85, hits give low values 0.184 | locus YPL153C, strain RAD53, hits give low values 0.207 | locus YPL204W, strain HRR25, hits give low values 0.198 | locus YPL209C, strain IPL1, hits give low values 0.684 | locus YPL256C, strain CLN2, hits give low values 0.223 | locus YPR025C, strain CCL1, hits give low values 0.705 | locus YPR106W, strain ISR1, hits give low values 0.601 | locus YPR111W, strain DBF20, hits give low values 0.691 | strain NNK1, hits give low values 0.305 | strain TSCII, hits give low values 0.527

Source: PubChem BioAssay AID1159580 (chemical genetic matrix, 2015)
